# Screening data: PubChem BioAssay, National Center for Advancing Translational Sciences (NCATS)
# An excerpt weighted towards active compounds, which were near 2.4% of everything screened.
# ATXN viability: viability counter-screen for ATXN expression inhibitors; S2 cells (HEK-293 line with an ATXN2-luciferase reporter) viability, CellTiter-Fluor protease fluorescence, 24 h; Potency, µM (series often up to 56.7 µM), usual class: cytotoxic; 0.49% of 400,000 active; AID 651635; further: nearly all actives have a fitted effect of over 40% in size
# ATXN2 expr inh: inhibitors of ATXN2 expression; HEK-293 ATXN2-luciferase reporter, luminescence, 24 h; Potency, µM (highest dose often 57 µM), for inactives: top-dose activity change, negative = inhibition, most hits filed as inhibitors; 0.72% of 360,000 active; AID 1745845; further: on the % scale 0 is the no-effect control and ±100 the full control effect; nearly all actives have a fitted effect of over 55% in size
#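 ATXN2-luciferase reporter cells (luciferase flanked by upstream and downstream ATXN2 gene portions) were treated 24 h at 37 °C with compounds at up to 57 uM. SteadyGlo luminescence gave expression; GF-AFC fluorescence gave viability.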
# Anesthetic bind: binds horse apoferritin like a general anesthetic; P02791; apoferritin/1-aminoanthracene competitive binding, fluorescence; Potency, µM (titrated, usually from 77.5 µM), for the others: top-dose activity change, negative = displacement, usual class: inhibitors; 0.074% of 350,000 active; further: on the % scale 0 is the no-effect control and ±100 the full control effect; nearly all actives have a fitted effect of over 20% in size
# Target sequence (P02791 2-175 limits assumed): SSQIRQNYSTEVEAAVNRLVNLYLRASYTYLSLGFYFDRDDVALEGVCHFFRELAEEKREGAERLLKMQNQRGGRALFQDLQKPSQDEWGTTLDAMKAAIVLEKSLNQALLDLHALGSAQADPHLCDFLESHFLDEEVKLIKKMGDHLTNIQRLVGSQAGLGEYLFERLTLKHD
#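 Horse-spleen apoferritin (10 uM) in 50% saturated 1-aminoanthracene in PBS was incubated 10 min at room temperature with compound. Fluorescence (ex 380, em 535 nm) was normalized to free and bound 1-AMA, with concentration-response fitted by a four-parameter Hill equation.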
# TGFb inhibitor: TGF-b pathway inhibition. HepG2 CAGA-GFP TGF-b/SMAD3 reporter, GFP fluorescence, 18 h; TGF-beta stimulated, 500 pg/mL final. Potency, µM (highest dose often 46.1 µM), without a hit: top-dose activity, negative = inhibition, actives largely listed as inhibitors. 1.2% of 410,000 active; further: on the % scale 0 is the no-effect control and ±100 the full control effect; nearly all actives have a fitted effect of over 65% in size
#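 HEPG2 CAGA-GFP reporter cells (1000/well, DMEM with 1% FBS) received compounds, then recombinant TGF-beta at 500 pg/mL final for 18 hours at 37 degrees C. Per-cell GFP summed per well was normalised to unstimulated and stimulated DMSO controls before curve fitting.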
# HepG2 tox: kills HepG2 cells in TGF-b inhibitor counter-screen; HepG2 CAGA-GFP viability, ATP luminescence, 18 h; Potency, µM (doses to about 46.1 µM), for inactives: top-dose activity change, negative = cytotoxicity, usual class: cytotoxic; 0.76% of 410,000 active
#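 CellTiter-Glo luminescence gave cytotoxicity after 18 hours at 37 degrees C. The cells were HepG2 CAGA-GFP in 1% FBS DMEM, stimulated with 500 pg/mL TGF-beta after compound addition. %Activity was normalised to no-cell wells (complete cell-killing) and DMSO (no toxicity), and curves were fitted and classified.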
# * hit, by the source's call; i = inactive; ? = inconclusive; · = no result shown; ! = a repeat was not active; [ ] = remark or other dose. The call rests on the fitted dose curve; in most records, active means well fitted curve in the direction sought with a large enough effect; inconclusive means small, poorly fitted or top-dose-only effect, or another doubt; inactive means no such curve, though single readings can be large; an effect the other way counts as inactive or inconclusive. Potency means the concentration at half of the fitted maximal effect.
SMILES,ATXN viability,ATXN2 expr inh,Anesthetic bind,TGFb inhibitor,HepG2 tox
Nc1c(C(=O)N/N=C/c2ccc(Cl)cc2)cnn1-c1ccccc1,i,12.2%,-3.3%,-0.4%,12.0%
N#CCCn1cc(/C=C2\NC(=S)N(c3ccccc3)C2=O)c(-c2ccc(-c3ccccc3)cc2)n1,?,?,-12.5%,10µM*,-3.7%
CNC(=O)c1sc(N2N=C3/C(=C/c4ccccc4)CCCC3C2c2ccccc2)nc1C (stereo not drawn),·,12.6µM*,42.5%,-4.3%,-37.0%
O=C(Nc1c(C(=O)N2CCOCC2)cnn1-c1ccccc1)c1ccc(F)cc1,i,-7.8%,-11.9%,-16.8%,-12.4%
Cc1ccc(/C=C/C(=O)c2ccccc2)cc1,i,0.0%,?,?,·
C[C@@H](c1ccccc1)N1C(=O)[C@H]2[C@@H]3[C@H](O)C=CC(=O)[C@H]3CC[C@H]2C1=O,·,·,5.0%[15.3 µM],·,·
CCc1ccc(Nc2nnc(SCC(=O)c3c(N)n(C4CC4)c(=O)[nH]c3=O)s2)cc1,i,3.6%,·,-13.5%,-26.9%
O=C(OCn1nnc2ccccc2c1=O)C1CCCCC1,i,-1.0%,39.8µM*,3.4%,7.2%
CCNC(=O)c1c(NC(=O)c2nc(S(=O)(=O)CC)ncc2Cl)sc2c1CCCC2,·,·,-7.2%,1.41µM*,3.98µM*
CCc1cc2c(=O)[nH]c(N3CCCC3)nc2s1,i,19.9%,-4.8%,36.7%,6.7%
COc1cc2nc(N(CCCN(C)C)C(=O)c3ccc(S(=O)(=O)N4CCc5ccccc54)cc3)sc2cc1OC,i,-13.6%,·,-13.4%,-32.7%
COc1ccc(NC(=O)C2CCN(S(=O)(=O)c3ccc4c(c3)NC(=O)C(C)S4)CC2)cc1 (stereo not drawn),i,-31.6%,-4.0%,?,-10.7%
CCN1CCS/C1=C\C=C\C1=[N+](CC)CCS1,23.8µM*,?,-10.7%,?,-30.1%
COC(=O)[C@@]1(Cc2ccccc2)[C@H]2c3cc(C(=O)N(C)C)n(CCF)c3C[C@H]2CN1C(=O)c1ccccc1,·,·,5.5%,·,·
COC(=O)C1=C(C)N(Cc2ccc(C)cc2)C(=O)/C1=C\c1cc(OC)c(OC)c(OC)c1,i,-11.0%,-15.0%,?,15.8µM*
O=C(NCc1ccccc1)[C@]1(C(F)(F)F)C[C@H](CCc2ccccc2)CCCO1,i,-0.7%,-0.2%,?,0.5%
CCn1c(=N)n(CCOc2ccc(Br)cc2)c2ccccc21,·,·,-16.8%,8.91µM*,-99.1%
CN(C)c1ccc(Nc2nc(N)c3ccccc3n2)cc1,i,5.01µM*,-16.3%,-1.9%,12.6µM*
C[C@H](CO)N1C[C@H](C)[C@@H](CN(C)C(=O)Nc2ccccc2)Oc2c(NC(=O)Nc3ccc(C(F)(F)F)cc3)cccc2C1=O,·,?,·,15.8µM*,-97.5%
Cc1oc(-c2ccccc2NC(=O)c2ccsc2)nc1CN(C)Cc1ccc2c(c1)CCCN2C,i,·,·,·,·
CC(C)n1nc(-c2cc3cc(O)ccc3[nH]2)c2c(N)ncnc21,?,5.01µM*,·,·,·
CC1CC=CC2C1C(=O)N(Cc1ccccc1)C2c1ccoc1 (stereo not drawn),·,·,-6.7%,?,-46.3%
COc1ccccc1-c1noc(CCCC(=O)N2CCOCC2)n1,i,·,-0.8%,1.0%,6.9%
O=C1c2ccccc2C(=O)c2cc(S(=O)(=O)Nc3ccccc3)ccc21,i,-20.1%,?,20µM*,-104.4%
Cc1ccsc1CN(C)c1ncnc2ccc(-c3ccoc3)cc12,i,-14.7%,·,11.2µM*,-42.8%
SMILES,ATXN viability,ATXN2 expr inh,Anesthetic bind,TGFb inhibitor,HepG2 tox
Cc1ccc2nc(-c3ccc(Cl)cc3)c(Cc3cccc(Cl)c3)n2c1,28.2µM*,?,·,·,·
Cc1ccc2nc(-c3ccc(F)cc3)c(Cc3cccc(Cl)c3)n2c1,?,-9.8%,·,?,-41.6%
COc1ncnc2c1sc1nc(-c3ccccc3)c3c(c12)CCCC3,i,-7.7%,8.2%,5.3%,-0.4%
CC1(C)Cc2c(cnn2-c2cccc(F)c2)C(NC(=O)c2ccc(=O)[nH]n2)C1 (stereo not drawn),i,·,-12.4%,-9.8%,0.7%
Cc1nc(C)c(-c2ccc(SCC(=O)Nc3ccccc3F)nn2)s1,·,·,22.4µM*,0.0%,-6.9%
Cn1c2c(c(=O)n(C)c1=O)C(C(F)(F)F)(C(F)(F)F)N=C(c1ccc(Cl)cc1)N2,?,?,-10.4%,1.78µM*,-24.2%
CCCCCn1c(=N)n(CC(O)COc2ccccc2OC)c2ccccc21 (stereo not drawn),28.2µM*,28.2µM*!,4.9%,11.2µM*,-84.3%
CC1Sc2ccc(S(=O)(=O)CCC(=O)NC3CCCC(C)C3C)cc2NC1=O (stereo not drawn),i,·,-11.8%,?,-18.6%
CCOC(=O)c1c(-c2ccccc2)oc2ccc(OCC)cc12,i,-5.2%,-9.7%,-3.2%,-18.5%
O=C(/C=C/c1ccc(Cl)cc1)c1cccnc1,?,?,-13.9%,?,-31.7%
C=C1C(=O)[C@@]23[C@H](O)C[C@@H]4C(C)(C)CC[C@H](O)[C@@]4(C)[C@@H]2CC[C@@H]1[C@H]3O,7.94µM*,?,3.6%,0.891µM*,8.91µM*
Cc1ccccc1NC(=O)COC(=O)c1ccc(S(C)(=O)=O)c([N+](=O)[O-])c1,i,-19.1%,-18.0%,7.94µM*,10µM*!
COc1cc(=O)n2c(c1C(=O)NC(C)c1ccco1)CCN(C(=O)c1ccc(F)cc1Cl)CC2 (stereo not drawn),i,·,·,·,·
Cc1ccccc1Nc1c(-c2cccnc2)nc2cccc(C)n12,?,?,-11.6%,?,-13.7%
CCn1c(N)nc2c1c(=O)n(C)c(=O)n2C,i,-6.3%,-8.4%,3.2%,3.4%
C/C=C1\COC(C(=O)NCc2ccccc2)(C(F)(F)F)C=C1C=C(C)C (stereo not drawn),i,5.6%,-7.6%,11.2µM*!,-14.7%
CCOC(=O)CN(C)Cc1cn[nH]c1-c1ccc2cc(OC)ccc2c1,i,-11.3%,2.5%,-9.9%,-0.9%
N#Cc1c(N)nc2c(c1-c1cccc(O)c1)CCCCCC2,?,?,?,?,-30.1%
COc1ccc2c(c1)C[C@]1(C)c3ccccc3C(=O)N(Cc3ccccc3)[C@H]21,?,?,·,11.2µM*,-15.8%
Cc1cc2nn(-c3ccc(F)cc3)nc2cc1N,i,-4.6%,280.7%,?,-23.0%
COc1cc2c(Oc3ccc4[nH]c(C)cc4c3F)ncnc2cc1OCCCN1CCCC1,·,34.3µM*,·,·,·
c1ccc(C2=Nn3c(nnc3-c3cc(-c4ccccc4)n[nH]3)SC2)cc1,?,53.1%,?,?,-16.5%
N#Cc1c(NCCN)nc(-c2ccco2)c2c1CCCC2,i,12.6µM*,3.6%,?,-29.0%
